Measurements published in PubChem BioAssay (NCATS).
A number with no mark means an inactive call. Records with an inconclusive call do not appear. Calls of active or inactive are those of the source. Unless noted, calls follow the shape of the dose curve; as a rule, active = well fitted curve in either direction with a large enough effect (not every such curve was filed as active); inconclusive = small, poorly fitted or top-dose-only effect, or another doubt; inactive = flat fitted curve, though single readings scatter.

How the values were obtained:
[1] = target: Lysosomal acid glucosylceramidase (Homo sapiens) (UniProt P04062); assay: Glucocerebrosidase-p2 (AID 348; in the data active = potency below about 10 µM; also: potency is read from the fitted curve at half-maximal effect); conditions: purified GBA, blue fluorogenic substrate, 40 min
How it was run: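 Normal human glucocerebrosidase (0.2 nM) with blue fluorogenic substrate (80 uM final) in citrate/phosphate pH 5.9 with 10mM sodium taurocholate, 0.01% tween-20; 40 min RT, NaOH/glycine stop; fluorescence Ex 365/Em 440; AC50 from a titration from 0.6 nM upwards.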

[2] = AP1 Signaling Pathway (AID 357); conditions: ME-180 AP-1-bla reporter, EGF-induced, beta-lactamase ratio, 5 h; at 7.69 µM (top of the series) unless noted;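 also: ME-180 reporter cells stimulated with EGF at its EC50 level; % is scaled to controls: 0 for no effect and ±100 for the full control effect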
How it was run: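 First, ME-180 AP-1-bla cells were cultured overnight at 37 °C in low-serum Opti-MEM. Next, titrated compounds with EC50 EGF were incubated 5 hours. Finally, CCF4 was added for 2.5 hours and the 460/530 nm ratio recorded.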

[3] = target: Cytochrome P450 1A2 (Homo sapiens) (UniProt P05177); assay: p450-cyp1a2 (AID 410; calls by dose curve; also: potency is read from the fitted curve at half-maximal effect;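 as to activity change, negative = inhibition: -100% = full effect of reference inhibitor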); conditions: recombinant CYP1A2, luciferin-ME demethylation, luminescence; series mostly up to 11.4 µM
How it was run: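 Read-out is luminescence from luciferin produced by CYP1A2 demethylation of Luciferin-ME (100uM, at Km). Detection reagent stopped the 60 min NADPH-dependent reaction; signals were normalized to 57 uM furafylline.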

[4] = NFAT Signaling Pathway (AID 444); conditions: Jurkat NFAT-bla M1, carbachol, beta-lactamase ratio, 5 h; at 7.69 µM (top of the series) unless noted;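 also: carbachol stimulus at about its EC50 of 1 µM final; % is scaled to controls: 0 for no effect and ±100 for the full control effect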
How it was run: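 Read-out: CCF4 FRET ratio (460 nm/530 nm) after 1 h RT dye loading, used for %activity and AC50 from titration series. Cells: Jurkat NFAT-β-lactamase/M1 line, treated with compound plus 1 uM carbachol for 5 h, 37 °C.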

[5] = Stat Signaling Pathway (AID 446); conditions: ME-180 SIE beta-lactamase reporter, IL-6 stimulated, 5 h; at 7.69 µM (top of the series) unless noted;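 also: ME-180 cervical cancer cells given 40 pM IL-6 alongside compound; SIE-controlled beta-lactamase reporter measured as 460/530 nm FRET emission ratio; % is scaled to controls: 0 for no effect and ±100 for the full control effect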
How it was run: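 Compound effects on IL-6-induced STAT reporter activity were measured in ME-180 cells. After overnight culture, cells were co-treated with 40 pM IL-6 for 5 hrs before beta-lactamase substrate loading at room temperature.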

[6] = target: Glucocorticoid receptor (Homo sapiens) (UniProt P04150); assay: GR-GFP Redistribution (AID 450;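 active = compounds whose dose series gives a full or clear partial fitted curve of increased nuclear translocation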; also: potency is read from the fitted curve at half-maximal effect); conditions: U2OS GR-GFP nuclear translocation, laser cytometry, 2 h
[7] = target: Glucocorticoid receptor (Homo sapiens) (UniProt P04150); assay: GR-EFC Redistribution (AID 451; calls by dose curve; also: potency is read from the fitted curve at half-maximal effect); conditions: CHO-K1 GR-EFC translocation, beta-gal luminescence, 2 h
How it was run: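 Translocation of GR-ED fusion to nuclear EA restores b-gal, read by luminescence after 1 h room-temperature detection. Engineered CHO-K1 biosensor cells, 1,000/well, exposed 2 h at 37 C to titrations up to 46 uM final.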

[8] = target: Mitogen-activated protein kinase 10 (Mus musculus) (UniProt Q61831); assay: JNK3 AlphaScreen Assay (AID 530); conditions: JNK3 lysate, c-Jun phosphorylation; series mostly up to 11.4 µM;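 also: kinase came from lysate of stimulated human HepG2 cells; signal reports phosphorylation of biotinylated GST-cJun 1-79 at Ser73 with 10 µM ATP; % is scaled to controls: 0 for no effect and ±100 for the full control effect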
How it was run: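 Kinase buffer: 20 mM Tris-HCl pH 7.6, 10 mM MgCl2, 1 mM DTT, 0.1 mM Na3VO4, 0.01% Tween-20; ATP 10 uM. Substrate biotin-GST-cJun(1-79), enzyme from activated HepG2 lysates. Detection by Ser73 phospho-antibody AlphaScreen.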

[9] = target: 3',5'-cyclic-AMP phosphodiesterase 4B (Homo sapiens) (UniProt Q07343); assay: qHTS Assay for Inhibitors of PDE-IV (AID 607; active = well fitted activation curve with a large enough effect in the main read-out, with a control signal flat, not every such curve was filed as active; also: % of control where 0% means no effect); conditions: HEK293 ACTOne CNG channel cells, membrane potential fluorescence; series mostly up to 22.9 µM
How it was run: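 ACTOne HEK293 cells carry a modified cAMP-gated CNG channel and express endogenous PDE4; plated 1000 cells/well, compounds up to 22.9 uM final. Membrane-potential dye fluorescence (ex 535/em 590) was read; parental cells received 10 uM forskolin + 100 uM RO 20-1724.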

[10] = qHTS Assay for Identification of Small Molecule Agonists for Hypoxia Response Element Signaling Pathway (AID 914; active = well fitted activation curve with a large enough effect in the signal ratio, with a control signal flat, not every such curve was filed as active; the % refers to the signal ratio; also: % of control where 0% means no effect); conditions: ME-180 (cervical carcinoma) HRE-bla reporter, beta-lactamase ratio, CoCl2, 17 h; activation: stronger effect = higher value
How it was run: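 Read-out: CCF4 FRET ratio of 460nm to 530nm emission (excitation 405nm) after 2.5 hours at room temperature, taken from HRE-bla ME-180 cells that had been exposed to compound and EC50 CoCl2 for 17 hours.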

[11] = target: Cytochrome P450 3A4 (Homo sapiens) (UniProt P08684); assay: qHTS Assay for Inhibitors and Substrates of Cytochrome P450 3A4 (AID 884; active = well fitted curve in the direction sought with a large enough effect; an effect the other way counts as inactive or inconclusive; also: nearly all actives have a fitted effect of over 50% in size; also: potency is read from the fitted curve at half-maximal effect); conditions: recombinant CYP3A4, Luciferin-PPXE luminescence; series mostly up to 57.1 µM
How it was run: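 Luminescent readout of luciferin produced by CYP3A4 (20 nM) dealkylation of Luciferin-PPXE, 25 uM (its KM). NADPH-driven reaction ran 60 min at RT after 10 min compound preincubation; data scaled to 57 uM ketoconazole as 100% inhibition.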

[12] = target: Cytochrome P450 3A4 (Homo sapiens) (UniProt P08684); assay: qHTS Assay for Activators of Cytochrome P450 3A4 (AID 885; active = well fitted curve in the direction sought with a large enough effect; an effect the other way counts as inactive or inconclusive; also: nearly all actives have a fitted effect of over 65% in size; also: potency is read from the fitted curve at half-maximal effect); conditions: recombinant CYP3A4, Luciferin-PPXE luminescence, 60 min; series mostly up to 11.4 µM
How it was run: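 CYP3A4 activity: Luciferin-PPXE O-dealkylation, 25uM substrate, 200mM KPO4, RT throughout. Read-out is luciferase luminescence; higher values reflect activation.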

[13] = target: Cytochrome P450 2D6 (Homo sapiens) (UniProt P10635); assay: qHTS Assay for Inhibitors and Substrates of Cytochrome P450 2D6 (AID 891; active = well fitted curve in the direction sought with a large enough effect; an effect the other way counts as inactive or inconclusive; also: potency is read from the fitted curve at half-maximal effect; nearly all actives have a fitted effect of over 60% in size); conditions: recombinant CYP2D6, luciferin-ME EGE luminescence; series mostly up to 11.4 µM
How it was run: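 Luminescent read-out of luciferin formed by 5 nM human CYP2D6 demethylating 30 uM Luciferin-ME EGE (Km level) over 60 min at room temperature after NADPH regeneration addition. Data normalized to full inhibition by 1.43 uM quinidine.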

[14] = Confirmation and Secondary Assay for Modulators of Hemoglobin Beta Chain Splicing at IVS2 654 locus (AID 910; active = well fitted curve in the direction sought with a large enough effect; an effect the other way counts as inactive or inconclusive;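 also: HeLa cells stably carrying EGFP split by mutant beta-globin IVS2-654 intron; per-well total GFP intensity by laser scanning cytometry after 2-day treatment; % of control where 0% means no effect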); conditions: HeLa EGFP-654 splicing reporter, GFP fluorescence, 48 h; series mostly up to 38.3 µM
How it was run: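 Readout: per-well total peak green fluorescence (488 nm ex, 500–520 nm em) from objects 5–250 µm, reflecting correct splicing of an EGFP-654 reporter. Compounds were applied for 2 days at 37 °C to overnight-plated HeLa EGFP-654 cells; controls were DMSO and 500 nM IVS2-654 PNA.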

[15] = Confirmation and Secondary Assay for Modulators of Hemoglobin Beta Chain Splicing at IVS2 705 locus (AID 930; active = well fitted curve in the direction sought with a large enough effect; an effect the other way counts as inactive or inconclusive;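 also: HeLa cells stably expressing the EGFP-705 splicing reporter; GFP fluorescence per well restored by corrected splicing of the IVS2-705 intron in EGFP; % of control where 0% means no effect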); conditions: HeLa EGFP-705 splicing reporter, GFP fluorescence, 48 h; series mostly up to 38.3 µM
How it was run: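 HeLa EGFP-705 reporter; 500 cells/well, o/n 37C 5% CO2; cpd 2 d; 488 ex/500-520 em laser scan; total peak GFP intensity/well. Ref: 500 nM […] antisense PNA.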

[16] = target: Cytochrome P450 2C9 (Homo sapiens) (UniProt P11712); assay: qHTS Assay for Inhibitors and Substrates of Cytochrome P450 2C9 (AID 883; active = well fitted curve in the direction sought with a large enough effect; an effect the other way counts as inactive or inconclusive; also: potency is read from the fitted curve at half-maximal effect; nearly all actives have a fitted effect of over 60% in size); conditions: recombinant CYP2C9, luciferin-H luminescence, 60 min; series mostly up to 11.4 µM
How it was run: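 Turnover of Luciferin-H (100uM, KM) by 10nM human CYP2C9 was measured over 60 min at 37C with NADPH regeneration; inhibitors and some substrates reduce luminescence. Data normalized to sulphaphenazole 57uM.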

[17] = target: Cytochrome P450 2C19 (Homo sapiens) (UniProt P33261); assay: qHTS Assay for Inhibitors and Substrates of Cytochrome P450 2C19 (AID 899; active = well fitted curve in the direction sought with a large enough effect; an effect the other way counts as inactive or inconclusive; also: potency is read from the fitted curve at half-maximal effect; nearly all actives have a fitted effect of over 60% in size); conditions: recombinant CYP2C19, luciferin-H EGE luminescence; series mostly up to 11.4 µM
How it was run: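 Reactions contain 5nM enzyme, 10uM Luciferin-H EGE (KM) and 50mM KPO4; compound preincubates 10 min at 37C, NADPH regeneration starts turnover for 60 min. Luminescence after detection reagent gives activity.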

Chain of Glucocorticoid receptor (Homo sapiens) (P04150 whole entry, looked up, the tested form may be a part): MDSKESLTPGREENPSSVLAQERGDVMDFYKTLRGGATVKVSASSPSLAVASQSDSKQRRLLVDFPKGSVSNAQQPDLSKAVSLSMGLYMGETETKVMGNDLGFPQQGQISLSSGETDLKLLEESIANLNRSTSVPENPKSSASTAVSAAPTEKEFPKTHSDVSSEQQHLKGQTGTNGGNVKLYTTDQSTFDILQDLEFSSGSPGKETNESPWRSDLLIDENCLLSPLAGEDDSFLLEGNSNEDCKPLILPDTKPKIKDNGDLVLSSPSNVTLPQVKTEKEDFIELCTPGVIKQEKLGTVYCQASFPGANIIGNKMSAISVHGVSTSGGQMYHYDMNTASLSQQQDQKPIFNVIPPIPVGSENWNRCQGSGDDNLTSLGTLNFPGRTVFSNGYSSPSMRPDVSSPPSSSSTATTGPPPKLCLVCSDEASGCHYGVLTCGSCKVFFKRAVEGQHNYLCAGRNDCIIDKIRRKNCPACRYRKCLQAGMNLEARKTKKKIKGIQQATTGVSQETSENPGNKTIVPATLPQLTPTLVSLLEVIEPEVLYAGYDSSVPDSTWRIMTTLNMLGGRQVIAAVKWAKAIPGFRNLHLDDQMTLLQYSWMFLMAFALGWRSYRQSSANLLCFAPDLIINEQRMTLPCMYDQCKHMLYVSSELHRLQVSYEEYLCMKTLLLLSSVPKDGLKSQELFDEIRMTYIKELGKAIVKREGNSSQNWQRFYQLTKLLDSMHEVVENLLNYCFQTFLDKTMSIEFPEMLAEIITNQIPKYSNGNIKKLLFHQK
Chain of Cytochrome P450 1A2 (Homo sapiens) (P05177 whole entry, looked up): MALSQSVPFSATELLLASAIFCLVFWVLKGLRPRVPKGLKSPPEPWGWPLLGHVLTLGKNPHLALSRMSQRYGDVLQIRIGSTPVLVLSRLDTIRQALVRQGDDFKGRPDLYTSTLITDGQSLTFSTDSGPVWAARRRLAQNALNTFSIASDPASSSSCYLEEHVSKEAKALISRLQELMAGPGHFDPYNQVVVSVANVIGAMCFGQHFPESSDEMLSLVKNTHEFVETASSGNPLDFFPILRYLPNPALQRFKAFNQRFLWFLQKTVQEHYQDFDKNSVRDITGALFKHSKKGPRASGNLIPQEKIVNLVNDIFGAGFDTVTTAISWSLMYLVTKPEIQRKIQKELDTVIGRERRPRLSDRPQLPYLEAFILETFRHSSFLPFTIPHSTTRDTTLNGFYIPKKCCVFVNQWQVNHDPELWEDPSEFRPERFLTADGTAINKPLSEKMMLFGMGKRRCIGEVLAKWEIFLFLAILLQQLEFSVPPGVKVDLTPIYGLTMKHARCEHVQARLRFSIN
Chain of 3',5'-cyclic-AMP phosphodiesterase 4B (Homo sapiens) (Q07343 whole entry, looked up): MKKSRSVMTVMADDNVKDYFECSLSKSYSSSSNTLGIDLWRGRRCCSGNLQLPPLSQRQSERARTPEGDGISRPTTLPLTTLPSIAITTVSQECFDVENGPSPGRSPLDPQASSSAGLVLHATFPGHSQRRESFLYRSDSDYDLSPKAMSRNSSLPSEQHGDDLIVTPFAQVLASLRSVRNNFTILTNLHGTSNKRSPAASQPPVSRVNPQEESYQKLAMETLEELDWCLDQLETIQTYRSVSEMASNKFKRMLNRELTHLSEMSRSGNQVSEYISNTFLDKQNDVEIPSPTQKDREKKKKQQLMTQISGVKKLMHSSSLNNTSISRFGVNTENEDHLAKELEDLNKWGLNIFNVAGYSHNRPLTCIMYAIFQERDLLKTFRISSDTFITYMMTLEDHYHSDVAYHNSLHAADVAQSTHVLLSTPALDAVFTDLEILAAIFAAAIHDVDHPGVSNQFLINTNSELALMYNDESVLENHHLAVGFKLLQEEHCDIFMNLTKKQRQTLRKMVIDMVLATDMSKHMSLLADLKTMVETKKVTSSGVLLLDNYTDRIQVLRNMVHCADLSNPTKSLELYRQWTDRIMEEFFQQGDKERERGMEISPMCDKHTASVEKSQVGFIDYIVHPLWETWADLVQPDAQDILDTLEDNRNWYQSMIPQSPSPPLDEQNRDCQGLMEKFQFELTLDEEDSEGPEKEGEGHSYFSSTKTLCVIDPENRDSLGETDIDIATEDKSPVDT
Chain of Lysosomal acid glucosylceramidase (Homo sapiens) (P04062 whole entry, looked up): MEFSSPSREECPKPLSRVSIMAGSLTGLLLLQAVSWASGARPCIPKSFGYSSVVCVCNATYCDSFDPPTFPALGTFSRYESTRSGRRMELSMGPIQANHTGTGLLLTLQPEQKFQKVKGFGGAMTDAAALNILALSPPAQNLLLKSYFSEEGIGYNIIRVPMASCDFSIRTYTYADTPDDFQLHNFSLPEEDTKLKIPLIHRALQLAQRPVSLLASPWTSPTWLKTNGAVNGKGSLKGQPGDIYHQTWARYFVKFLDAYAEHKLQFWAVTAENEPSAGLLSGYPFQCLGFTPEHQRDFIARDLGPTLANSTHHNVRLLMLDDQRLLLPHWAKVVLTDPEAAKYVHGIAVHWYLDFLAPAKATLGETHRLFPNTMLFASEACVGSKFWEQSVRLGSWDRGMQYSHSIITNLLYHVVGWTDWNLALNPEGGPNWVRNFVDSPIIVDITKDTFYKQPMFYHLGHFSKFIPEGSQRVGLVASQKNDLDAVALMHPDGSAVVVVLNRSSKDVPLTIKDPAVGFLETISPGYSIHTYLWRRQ
Chain of Cytochrome P450 3A4 (Homo sapiens) (P08684 whole entry, looked up): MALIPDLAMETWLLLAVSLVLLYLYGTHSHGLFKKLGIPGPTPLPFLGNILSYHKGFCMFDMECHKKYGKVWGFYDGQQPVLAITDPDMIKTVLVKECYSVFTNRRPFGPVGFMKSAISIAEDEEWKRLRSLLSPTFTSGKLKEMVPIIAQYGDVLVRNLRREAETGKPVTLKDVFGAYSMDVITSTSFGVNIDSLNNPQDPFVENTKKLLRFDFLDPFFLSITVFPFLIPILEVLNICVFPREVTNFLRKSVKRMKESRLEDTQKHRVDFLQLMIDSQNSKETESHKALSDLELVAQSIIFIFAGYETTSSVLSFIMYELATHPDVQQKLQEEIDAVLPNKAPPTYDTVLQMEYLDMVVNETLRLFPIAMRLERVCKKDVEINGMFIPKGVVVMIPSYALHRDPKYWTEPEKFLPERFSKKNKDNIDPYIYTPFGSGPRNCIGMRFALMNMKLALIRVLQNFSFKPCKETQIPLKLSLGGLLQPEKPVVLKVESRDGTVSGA
Chain of Cytochrome P450 2C19 (Homo sapiens) (P33261 whole entry, looked up): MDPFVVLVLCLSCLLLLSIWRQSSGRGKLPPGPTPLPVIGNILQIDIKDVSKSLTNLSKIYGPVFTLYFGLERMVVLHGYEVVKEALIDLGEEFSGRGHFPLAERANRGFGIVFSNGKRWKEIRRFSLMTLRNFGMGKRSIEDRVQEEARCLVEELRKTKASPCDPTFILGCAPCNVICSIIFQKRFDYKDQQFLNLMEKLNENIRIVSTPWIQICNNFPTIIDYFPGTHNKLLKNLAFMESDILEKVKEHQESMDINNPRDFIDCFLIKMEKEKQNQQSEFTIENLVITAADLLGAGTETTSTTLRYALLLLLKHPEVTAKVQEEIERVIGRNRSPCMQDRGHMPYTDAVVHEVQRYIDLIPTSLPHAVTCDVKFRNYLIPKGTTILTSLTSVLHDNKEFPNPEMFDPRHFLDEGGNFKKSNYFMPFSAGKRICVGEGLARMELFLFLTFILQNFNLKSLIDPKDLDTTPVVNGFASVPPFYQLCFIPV
Chain of Cytochrome P450 2C9 (Homo sapiens) (P11712 whole entry, looked up): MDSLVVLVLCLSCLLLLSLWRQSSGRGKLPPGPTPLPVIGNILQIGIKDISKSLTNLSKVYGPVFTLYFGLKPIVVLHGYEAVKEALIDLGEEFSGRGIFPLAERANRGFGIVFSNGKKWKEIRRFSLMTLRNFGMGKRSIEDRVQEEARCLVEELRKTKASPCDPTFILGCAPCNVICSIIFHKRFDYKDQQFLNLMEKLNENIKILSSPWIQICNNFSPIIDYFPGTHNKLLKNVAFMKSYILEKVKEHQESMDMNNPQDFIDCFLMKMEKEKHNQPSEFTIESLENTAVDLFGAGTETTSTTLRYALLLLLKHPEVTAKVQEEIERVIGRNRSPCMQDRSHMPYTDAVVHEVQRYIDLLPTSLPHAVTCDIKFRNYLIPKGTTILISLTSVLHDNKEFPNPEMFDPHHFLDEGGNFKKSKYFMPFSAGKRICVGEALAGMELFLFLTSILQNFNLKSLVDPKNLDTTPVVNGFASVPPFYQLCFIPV
Chain of Cytochrome P450 2D6 (Homo sapiens) (P10635 whole entry, looked up): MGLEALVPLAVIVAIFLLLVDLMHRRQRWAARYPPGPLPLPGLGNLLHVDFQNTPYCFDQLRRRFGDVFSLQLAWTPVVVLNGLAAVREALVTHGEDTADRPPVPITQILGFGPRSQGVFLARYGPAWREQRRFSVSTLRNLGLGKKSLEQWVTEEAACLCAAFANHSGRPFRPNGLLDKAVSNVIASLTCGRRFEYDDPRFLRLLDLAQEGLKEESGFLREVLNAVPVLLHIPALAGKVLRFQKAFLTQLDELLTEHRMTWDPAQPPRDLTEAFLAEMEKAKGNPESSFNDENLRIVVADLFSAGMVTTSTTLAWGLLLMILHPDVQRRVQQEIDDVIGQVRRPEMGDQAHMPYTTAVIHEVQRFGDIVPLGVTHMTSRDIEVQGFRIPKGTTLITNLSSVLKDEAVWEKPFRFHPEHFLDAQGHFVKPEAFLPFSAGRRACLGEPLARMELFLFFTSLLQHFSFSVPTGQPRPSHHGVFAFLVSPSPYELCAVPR

| SMILES | Potency [1] [µM] | activity change, negative = inhibition [2] [%] | Potency [3] | activity change, negative = inhibition [4] [%] | activity, negative = inhibition [5] [%] | Potency [6] [µM] | Potency [7] [µM] | Potency [8] | Potency [9] | activation [10] [%] | Potency [11] | Potency [12] | Potency [13] | outcome [14] | outcome [15] | activity change, negative = inhibition [3] | Potency [16] | Potency [17] | activity change, negative = inhibition [11] |
| --- | --- | --- | --- | --- | --- | --- | --- | --- | --- | --- | --- | --- | --- | --- | --- | --- | --- | --- | --- |
| NC(=O)C[C@H](N)C(N)=O | > 11.4 | -1.63 | inactive | 12.4 | 2.81 | > 46 | > 9.22 | inactive | inactive | 9.57 | – | – | – | – | – | – | – | – | – |
| COc1ccccc1-c1nc(NCc2ccccc2)c2ccccc2n1 | > 11.4 | 24 | 0.398 µM (active) | -19.4 | 0.0453 | > 46 | > 46 | inactive | – | – | 3.98 µM (active) | inactive | 1.58 µM (active) | inactive | inactive | – | – | – | – |
| FC(F)(F)c1nc(SCc2ccc(Cl)cc2)n[nH]1 | > 11.4 | 1.59 | – | -9.79 | -0.49 | > 46 | > 9.22 | inactive | inactive | 8.01 | – | – | – | – | – | -18.8% [at 2.29 µM] | – | – | – |
| O=C(Nc1ccc2ncccc2c1)Nc1ccc2ncccc2c1 | > 11.4 | -16.2 | – | 21.4 | -14.3 | > 46 | > 9.22 | inactive | inactive | -12.2 | – | – | – | – | – | -28.5% [at 2.29 µM] | – | – | – |
| O=C(O)/C=C\C(=O)Nc1ccccn1 | > 11.4 | 1.01 | inactive | 11.9 | -1.9 | > 46 | > 9.22 | inactive | inactive | 4.82 | – | – | – | – | – | – | – | – | – |
| O=C(O)C1(Nc2ccc(Cl)cc2)CCCC1 | > 11.4 | -1.27 | inactive | 7.56 | 5.72 | > 46 | > 9.22 | inactive | inactive | 0.664 | – | – | – | – | – | – | – | – | – |
| N=C(N)SCc1cc(Cl)cc(Cl)c1O | > 11.4 | 3.73 | 5.01 µM (active) | 5.42 | 2.98 | > 46 | > 9.22 | inactive | inactive | -24.5 | – | – | – | – | – | – | – | – | – |
| C[C@@H]1NCC[C@H](CC(=O)O)[C@H]1CC(=O)O | > 11.4 | 8.61 | inactive | -12 | 8.09 | > 46 | > 9.22 | inactive | inactive | 3.32 | – | – | – | – | – | – | – | – | – |
| CC1(C)[C@@H]2CC[C@]1(CC(=O)O)[C@H](Cl)C2 | > 11.4 | 9.82 | inactive | 2.95 | 6.68 | > 46 | > 9.22 | inactive | inactive | 2.22 | – | – | – | – | – | – | – | – | – |
| COC(=O)[C@]1(C)CCC(c2ccc(C)cc2)=C(CC(=O)O)C1 | > 11.4 | -2.42 | – | -1.89 | 2.79 | > 46 | > 9.22 | inactive | inactive | 4.66 | – | – | – | – | – | -8.4% [at 2.29 µM] | – | – | – |
| CCO[P@]1(=O)OC[C@@H]2O[C@H](n3cnc4c(N)ncnc43)[C@H](O)[C@@H]2O1 | > 11.4 | -10.8 | – | 4.19 | -5.06 | > 46 | > 9.22 | inactive | inactive | 10.2 | – | – | – | – | – | -15.6% [at 2.29 µM] | – | – | – |
| O=[N+]([O-])c1ccc2c(c1)S(=O)c1ccccc1-2 (centres undefined) | > 11.4 | 11.5 | 0.2 µM (active) | 10.5 | -13.7 | > 46 | > 9.22 | inactive | inactive | -10.8 | – | – | – | – | – | – | – | – | – |
| COc1ccccc1CCn1c(=O)c(-c2ccccc2)nc2cncnc21 | > 11.4 | -5.11 | 1 µM (active) | -9.96 | -0.776 | > 9.22 | > 46 | inactive | – | – | – | inactive | – | – | – | – | 5.01 µM (active) | 0.631 µM (active) | – |
| CC(=O)OCC(=O)[C@]12OC(C)(C)O[C@@H]1C[C@H]1[C@H]3CC=C4C[C@@H](O)CC[C@]4(C)[C@H]3CC[C@]12C | > 11.4 | 8.77 | inactive | -9.45 | 5.43 | > 46 | > 9.22 | inactive | – | – | – | 3.16 µM (active) | – | – | – | – | – | – | 69.9% [at 11.4 µM] |
